According to the supplement of paper PMC10849652:
Of roughly 8,800 targets only a part is listed; those with a hit were picked by preference. About 0.5% of all pairs of compound and target were hits.

Key:
Assay in all cases: log2 fold change, soluble protein after heating vs DMSO (PISA); higher = thermal stabilisation; K562 lysate, 10 uM; active = over 0.2 and 3.5 SD of the protein, either way, in both replicates (recomputed)
alvocidib = compound: CN1CC[C@H](c2c(O)cc(O)c3c(=O)cc(-c4ccccc4Cl)oc23)[C@H](O)C1 [alvocidib]
Procedure, shortened: (§1)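 Soluble protein was defined as the supernatant remaining after 21,000xg for 90 min, following pooling of heated aliquots and adjustment to 0.5% NP-40 at 4°C. Before that, crude K562 extract at 1 mg/mL protein in PBS pH 7.4 with 1 mM MgCl2 was treated with 10 μM compound for 30 min and heated for 3 min across 48°C-58°C. Quantification used TMTpro 16plex LC-MS/MS with channel sums equalised, and values are log-two fold changes in thermal stability relative to solvent controls from duplicates.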

Tubastatin A = compound: CN1CCc2c(c3ccccc3n2Cc2ccc(C(=O)NO)cc2)C1 [Tubastatin A]
Procedure, shortened: as §1

[1] = compound: CNC(=O)C1=CC=CC=C1NC2=NC(=NC=C2Cl)NC3=C(C=C(C=C3)N4CCOCC4)OC
Procedure, shortened: as §1

defactinib = compound: CNC(=O)c1ccc(Nc2ncc(C(F)(F)F)c(NCc3nccnc3N(C)S(C)(=O)=O)n2)cc1 [defactinib]
Procedure, shortened: as §1

[2] = compound: CNc1nc(-c2ccc3c(N)n[nH]c3c2)cc(N2C[C@@H](C(=O)NC3CCCCC3)CC[C@H]2C)n1
Procedure, shortened: as §1

encorafenib = compound: COC(=O)N[C@@H](C)CNc1nccc(-c2cn(C(C)C)nc2-c2cc(Cl)cc(NS(C)(=O)=O)c2F)n1 [encorafenib]
Procedure, shortened: as §1

[3] = compound: COC(=O)[C@H](CCSC)NC(=O)C1=C(C=C(C=C1)NC[C@H](CS)N)C2=CC=CC=C2
Procedure, shortened: as §1

alisertib = compound: COc1cc(Nc2ncc3c(n2)-c2ccc(Cl)cc2C(c2c(F)cccc2OC)=NC3)ccc1C(=O)O [alisertib]
Procedure, shortened: as §1

[4] = compound: COc1cc2nc(-c3cc(F)ccc3O)nc(N[C@@H]3CNC[C@H]3C(C)(C)O)c2cc1OC
Procedure, shortened: as §1

gefitinib = compound: COc1cc2ncnc(Nc3ccc(F)c(Cl)c3)c2cc1OCCCN1CCOCC1 [gefitinib]
Procedure, shortened: as §1

Measured: log2 fold change

THADA (UniProt Q6YHU6)
inactive: alvocidib -0.002 | Tubastatin A -0.165 | [1] 0.008 | defactinib 0.014 | [2] -0.013 | encorafenib 0.022 | [3] 0.031 | alisertib 0.01 | [4] 0.012 | gefitinib 0.001

TYW3 (UniProt Q6IPR3)
inactive: alvocidib -0.033 | Tubastatin A 0.014 | [1] -0.007 | defactinib -0.021 | [2] 0.061 | encorafenib 0.027 | [3] -0.064 | alisertib -0.03 | [4] 0.019 | gefitinib 0.01

TFCP2 (UniProt Q12800)
Sequence of UniProt Q12800 (Q12800 whole entry, looked up): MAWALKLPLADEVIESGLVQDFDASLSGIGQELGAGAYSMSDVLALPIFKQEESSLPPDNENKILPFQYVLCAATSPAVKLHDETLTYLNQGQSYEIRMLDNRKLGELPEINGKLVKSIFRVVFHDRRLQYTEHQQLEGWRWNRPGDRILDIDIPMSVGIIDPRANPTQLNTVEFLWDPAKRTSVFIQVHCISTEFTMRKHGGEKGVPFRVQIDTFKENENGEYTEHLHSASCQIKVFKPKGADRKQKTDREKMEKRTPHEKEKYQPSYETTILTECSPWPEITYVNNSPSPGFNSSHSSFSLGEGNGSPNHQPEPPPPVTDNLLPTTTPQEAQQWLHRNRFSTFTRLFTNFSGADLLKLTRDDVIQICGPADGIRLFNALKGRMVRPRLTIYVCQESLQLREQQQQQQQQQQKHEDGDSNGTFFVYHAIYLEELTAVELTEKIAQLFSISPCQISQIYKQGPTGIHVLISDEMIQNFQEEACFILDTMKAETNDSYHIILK
inactive: alvocidib 0.015 | Tubastatin A -0.215 | [1] 0.169 | defactinib 0.003 | [2] 0.009 | encorafenib 0.093 | [3] 0.044 | alisertib 0.019 | [4] -0.049 | gefitinib -0.033

TRAPPC10 (UniProt P48553)
inactive: alvocidib -0.034 | Tubastatin A -0.074 | [1] 0.01 | defactinib -0.034 | [2] 0.011 | encorafenib 0.009 | [3] -0.047 | alisertib 0.015 | [4] -0.001 | gefitinib -0.029

TRAPPC6A isoform 2 (UniProt O75865)
inactive: alvocidib 0.059 | Tubastatin A -0.006 | [1] 0.011 | defactinib -0.026 | [2] -0.017 | encorafenib -0.142 | [3] -0.027 | alisertib -0.052 | [4] 0 | gefitinib -0.043

TCF12 isoform 3 (UniProt Q99081)
inactive: alvocidib -0.045 | Tubastatin A -0.129 | [1] 0.009 | defactinib -0.007 | [2] -0.013 | encorafenib 0.039 | [3] -0.043 | alisertib 0.004 | [4] -0.025 | gefitinib 0.028

TTI2 (UniProt Q6NXR4)
inactive: alvocidib -0.006 | Tubastatin A -0.081 | [1] 0.03 | defactinib 0.069 | [2] 0.006 | encorafenib 0.072 | [3] 0.015 | alisertib 0.004 | [4] 0.024 | gefitinib -0.034

TMEM199 (UniProt Q8N511)
inactive: alvocidib -0.032 | Tubastatin A 0.097 | [1] -0.035 | defactinib -0.023 | [2] -0.001 | encorafenib -0.011 | [3] -0.093 | alisertib 0 | [4] -0.007 | gefitinib 0.001

TTC12 isoform 2 (UniProt Q9H892)
inactive: alvocidib -0.024 | Tubastatin A -0.279 | [1] -0.06 | defactinib -0.05 | [2] -0.041 | encorafenib -0.052 | [3] -0.03 | alisertib -0.145 | [4] -0.043 | gefitinib 0.137

TNKS (UniProt O95271)
inactive: alvocidib -0.223 | Tubastatin A -0.087 | [1] 0.04 | defactinib -0.013 | [2] -0.031 | encorafenib -0.078 | [3] 0.022 | alisertib -0.002 | [4] -0.072 | gefitinib -0.069

TUBA1B (UniProt P68363)
Sequence of UniProt P68363 (P68363 whole entry, looked up): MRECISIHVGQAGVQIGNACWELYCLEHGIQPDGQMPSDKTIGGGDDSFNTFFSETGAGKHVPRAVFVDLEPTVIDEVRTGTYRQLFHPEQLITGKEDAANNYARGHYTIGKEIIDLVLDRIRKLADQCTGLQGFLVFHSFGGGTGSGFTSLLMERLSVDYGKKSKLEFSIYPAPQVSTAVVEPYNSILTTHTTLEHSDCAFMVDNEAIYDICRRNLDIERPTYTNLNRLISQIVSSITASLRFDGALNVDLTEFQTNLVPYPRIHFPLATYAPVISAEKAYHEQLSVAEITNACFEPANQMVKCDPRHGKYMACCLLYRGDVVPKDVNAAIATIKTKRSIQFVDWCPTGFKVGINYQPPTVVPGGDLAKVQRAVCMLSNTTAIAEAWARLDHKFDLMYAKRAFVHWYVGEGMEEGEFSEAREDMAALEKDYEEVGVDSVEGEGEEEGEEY
inactive: alvocidib -0.027 | Tubastatin A -0.056 | [1] 0.019 | defactinib -0.03 | [2] 0.003 | encorafenib -0.004 | [3] 0.085 | alisertib 0.026 | [4] -0.004 | gefitinib 0.013

TUBE1 (UniProt Q9UJT0)
inactive: alvocidib 0.06 | Tubastatin A -0.001 | [1] 0.062 | defactinib 0.107 | [2] -0.027 | encorafenib 0.036 | [3] -0.108 | alisertib 0.052 | [4] -0.009 | gefitinib -0.005

TUBB6 (UniProt Q9BUF5)
inactive: alvocidib 0.023 | Tubastatin A -0.064 | [1] 0.015 | defactinib 0.034 | [2] 0.023 | encorafenib 0.017 | [3] 0.056 | alisertib 0.028 | [4] 0.011 | gefitinib -0.024

TCF3 (UniProt P15923)
inactive: alvocidib -0.039 | Tubastatin A -0.066 | [1] 0.034 | defactinib 0.089 | [2] 0.19 | encorafenib 0.135 | [3] -0.051 | alisertib 0.047 | [4] 0.027 | gefitinib 0.023

UBE3B (UniProt Q7Z3V4)
Sequence of UniProt Q7Z3V4 (Q7Z3V4 whole entry, looked up): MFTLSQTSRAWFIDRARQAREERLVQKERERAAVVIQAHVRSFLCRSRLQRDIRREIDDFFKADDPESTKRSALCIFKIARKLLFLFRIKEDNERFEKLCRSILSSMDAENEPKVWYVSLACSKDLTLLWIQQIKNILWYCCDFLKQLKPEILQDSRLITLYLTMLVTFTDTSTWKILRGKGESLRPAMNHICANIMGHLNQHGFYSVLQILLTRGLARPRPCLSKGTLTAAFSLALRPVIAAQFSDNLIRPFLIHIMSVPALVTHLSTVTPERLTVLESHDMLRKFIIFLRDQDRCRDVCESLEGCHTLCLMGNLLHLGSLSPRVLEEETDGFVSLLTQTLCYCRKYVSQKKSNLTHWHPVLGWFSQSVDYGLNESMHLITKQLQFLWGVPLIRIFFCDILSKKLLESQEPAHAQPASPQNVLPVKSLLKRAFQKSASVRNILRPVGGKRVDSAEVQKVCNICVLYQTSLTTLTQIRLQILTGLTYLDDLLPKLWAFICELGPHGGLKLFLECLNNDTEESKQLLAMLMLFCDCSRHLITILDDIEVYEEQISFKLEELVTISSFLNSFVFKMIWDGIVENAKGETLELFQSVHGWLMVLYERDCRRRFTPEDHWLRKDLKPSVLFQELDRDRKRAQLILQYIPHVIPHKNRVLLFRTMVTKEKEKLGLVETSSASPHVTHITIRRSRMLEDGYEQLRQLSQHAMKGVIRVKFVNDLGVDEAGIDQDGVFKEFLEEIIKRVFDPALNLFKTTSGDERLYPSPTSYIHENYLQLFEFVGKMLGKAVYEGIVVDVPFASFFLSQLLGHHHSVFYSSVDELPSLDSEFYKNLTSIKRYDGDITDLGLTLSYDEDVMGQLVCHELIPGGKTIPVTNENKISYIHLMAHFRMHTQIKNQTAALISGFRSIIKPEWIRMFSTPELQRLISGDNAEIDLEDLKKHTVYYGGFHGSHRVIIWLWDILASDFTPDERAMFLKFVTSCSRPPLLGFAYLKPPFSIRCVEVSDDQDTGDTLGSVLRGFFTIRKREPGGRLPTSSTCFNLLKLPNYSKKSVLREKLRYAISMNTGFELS
inactive: alvocidib -0.07 | Tubastatin A -0.134 | [1] 0.136 | defactinib 0.028 | [2] 0.008 | encorafenib 0.102 | [3] -0.047 | alisertib 0 | [4] 0.006 | gefitinib 0.044

TELO2 (UniProt Q9Y4R8)
Sequence of UniProt Q9Y4R8 (Q9Y4R8 whole entry, looked up): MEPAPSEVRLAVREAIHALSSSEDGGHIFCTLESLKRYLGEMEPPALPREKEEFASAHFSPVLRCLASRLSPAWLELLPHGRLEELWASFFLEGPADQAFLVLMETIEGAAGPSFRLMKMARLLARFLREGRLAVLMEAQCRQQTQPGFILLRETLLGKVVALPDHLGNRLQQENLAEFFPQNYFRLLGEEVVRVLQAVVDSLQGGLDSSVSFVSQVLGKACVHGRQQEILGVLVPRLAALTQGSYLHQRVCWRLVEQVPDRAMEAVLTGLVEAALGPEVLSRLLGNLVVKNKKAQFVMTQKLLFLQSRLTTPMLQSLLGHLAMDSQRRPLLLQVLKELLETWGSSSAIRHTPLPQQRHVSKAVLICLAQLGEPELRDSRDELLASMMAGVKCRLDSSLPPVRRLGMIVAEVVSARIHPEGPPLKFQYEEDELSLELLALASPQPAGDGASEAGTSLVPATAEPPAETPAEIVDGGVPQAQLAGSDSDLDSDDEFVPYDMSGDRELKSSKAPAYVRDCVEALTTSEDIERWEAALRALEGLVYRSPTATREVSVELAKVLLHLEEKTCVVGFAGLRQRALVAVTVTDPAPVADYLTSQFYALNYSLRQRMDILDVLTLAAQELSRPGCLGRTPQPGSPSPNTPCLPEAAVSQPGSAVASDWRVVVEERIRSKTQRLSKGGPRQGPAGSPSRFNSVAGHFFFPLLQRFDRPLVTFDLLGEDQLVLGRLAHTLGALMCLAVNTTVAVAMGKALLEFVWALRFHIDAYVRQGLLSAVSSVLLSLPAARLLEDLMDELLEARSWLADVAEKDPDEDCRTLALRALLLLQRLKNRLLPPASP
inactive: alvocidib -0.01 | Tubastatin A -0.164 | [1] 0.035 | defactinib -0.008 | [2] -0.036 | encorafenib 0.003 | [3] 0.139 | alisertib 0.008 | [4] -0.009 | gefitinib 0.011

TMEM87B (UniProt Q96K49)
inactive: alvocidib 0.035 | Tubastatin A 0.044 | [1] -0.035 | defactinib -0.032 | [2] -0.045 | encorafenib -0.055 | [3] 0.017 | alisertib 0.004 | [4] 0.031 | gefitinib 0.018

TTC38 (UniProt Q5R3I4)
Sequence of UniProt Q5R3I4 (Q5R3I4 whole entry, looked up): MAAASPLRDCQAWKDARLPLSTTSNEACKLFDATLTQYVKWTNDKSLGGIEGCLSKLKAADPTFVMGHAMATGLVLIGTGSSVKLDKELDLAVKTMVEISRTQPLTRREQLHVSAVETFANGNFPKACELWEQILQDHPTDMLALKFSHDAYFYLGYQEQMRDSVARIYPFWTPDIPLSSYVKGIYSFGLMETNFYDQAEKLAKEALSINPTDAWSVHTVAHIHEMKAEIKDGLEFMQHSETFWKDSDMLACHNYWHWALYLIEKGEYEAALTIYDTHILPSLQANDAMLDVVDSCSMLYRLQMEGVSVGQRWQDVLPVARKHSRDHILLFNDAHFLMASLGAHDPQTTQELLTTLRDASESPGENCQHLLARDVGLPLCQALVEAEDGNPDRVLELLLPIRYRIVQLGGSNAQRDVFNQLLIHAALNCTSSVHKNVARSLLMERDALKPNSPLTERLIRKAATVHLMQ
inactive: alvocidib 0.121 | Tubastatin A -0.013 | [1] 0.004 | defactinib 0.001 | [2] 0.034 | encorafenib -0.045 | [3] 0.013 | alisertib -0.046 | [4] -0.018 | gefitinib -0.069

TUBA3C (UniProt P0DPH7)
inactive: alvocidib -0.012 | Tubastatin A -0.15 | [1] 0.01 | defactinib -0.013 | [2] -0.018 | encorafenib -0.037 | [3] 0.042 | alisertib -0.023 | [4] -0.035 | gefitinib -0.005

TRIM25 (UniProt Q14258)
Sequence of UniProt Q14258 (Q14258 whole entry, looked up): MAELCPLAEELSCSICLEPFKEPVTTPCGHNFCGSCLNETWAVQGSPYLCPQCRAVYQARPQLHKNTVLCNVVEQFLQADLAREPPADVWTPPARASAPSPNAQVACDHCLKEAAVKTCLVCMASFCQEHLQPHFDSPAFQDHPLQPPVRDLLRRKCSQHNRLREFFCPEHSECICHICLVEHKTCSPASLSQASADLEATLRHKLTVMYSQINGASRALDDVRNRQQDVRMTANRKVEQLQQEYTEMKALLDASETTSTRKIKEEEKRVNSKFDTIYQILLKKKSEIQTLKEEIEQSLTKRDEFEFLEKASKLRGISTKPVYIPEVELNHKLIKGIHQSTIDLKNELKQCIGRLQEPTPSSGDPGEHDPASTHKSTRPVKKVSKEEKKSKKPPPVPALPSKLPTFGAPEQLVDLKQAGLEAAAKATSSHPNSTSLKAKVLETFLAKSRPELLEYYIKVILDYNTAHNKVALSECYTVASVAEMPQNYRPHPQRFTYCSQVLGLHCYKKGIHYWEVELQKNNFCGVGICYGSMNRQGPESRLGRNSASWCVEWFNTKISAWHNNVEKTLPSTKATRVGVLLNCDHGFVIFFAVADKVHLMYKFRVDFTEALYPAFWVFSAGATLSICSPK
inactive: alvocidib 0.022 | Tubastatin A -0.04 | [1] 0.009 | defactinib -0.009 | [2] 0.042 | encorafenib -0.011 | [3] -0.058 | alisertib -0.01 | [4] -0.002 | gefitinib -0.029

TMEM97 (UniProt Q5BJF2)
Sequence of UniProt Q5BJF2 (Q5BJF2 whole entry, looked up): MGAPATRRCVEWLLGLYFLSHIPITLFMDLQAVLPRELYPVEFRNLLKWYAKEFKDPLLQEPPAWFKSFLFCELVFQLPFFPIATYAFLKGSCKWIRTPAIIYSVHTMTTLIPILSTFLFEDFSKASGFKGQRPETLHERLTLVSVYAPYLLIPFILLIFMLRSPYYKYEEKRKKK
inactive: alvocidib -0.081 | Tubastatin A 0.114 | [1] -0.016 | defactinib -0.021 | [2] 0.091 | encorafenib -0.008 | [3] -0.042 | alisertib -0.026 | [4] 0.014 | gefitinib -0.017

TUBB (UniProt P07437)
inactive: alvocidib 0.01 | Tubastatin A -0.035 | [1] -0.001 | defactinib 0.007 | [2] 0.007 | encorafenib -0.013 | [3] 0.081 | alisertib 0.014 | [4] -0.012 | gefitinib -0.031

TLK1 isoform 2 (UniProt Q9UKI8)
Sequence of UniProt Q9UKI8 (Q9UKI8 whole entry, looked up): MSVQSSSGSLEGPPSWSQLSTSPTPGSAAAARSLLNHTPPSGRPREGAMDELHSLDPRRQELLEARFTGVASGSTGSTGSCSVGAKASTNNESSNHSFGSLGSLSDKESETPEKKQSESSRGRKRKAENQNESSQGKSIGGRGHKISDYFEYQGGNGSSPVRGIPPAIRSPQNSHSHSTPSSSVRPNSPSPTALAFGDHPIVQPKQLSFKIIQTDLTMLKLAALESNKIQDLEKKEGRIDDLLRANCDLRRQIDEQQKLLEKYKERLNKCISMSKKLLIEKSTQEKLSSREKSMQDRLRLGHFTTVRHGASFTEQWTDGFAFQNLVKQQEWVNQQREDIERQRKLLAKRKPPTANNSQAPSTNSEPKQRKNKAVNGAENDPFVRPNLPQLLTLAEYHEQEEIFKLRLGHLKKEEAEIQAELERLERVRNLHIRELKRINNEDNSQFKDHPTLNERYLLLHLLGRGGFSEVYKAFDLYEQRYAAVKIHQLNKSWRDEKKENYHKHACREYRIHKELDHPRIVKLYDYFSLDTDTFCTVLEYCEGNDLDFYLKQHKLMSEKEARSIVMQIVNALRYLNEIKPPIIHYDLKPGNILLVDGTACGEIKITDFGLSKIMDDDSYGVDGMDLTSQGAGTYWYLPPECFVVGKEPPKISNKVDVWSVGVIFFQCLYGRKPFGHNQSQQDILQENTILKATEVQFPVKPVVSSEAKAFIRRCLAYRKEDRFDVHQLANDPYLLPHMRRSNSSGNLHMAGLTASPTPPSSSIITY
inactive: alvocidib -0.05 | Tubastatin A -0.092 | [1] 0.046 | defactinib 0.16 | [2] 0.023 | encorafenib -0.045 | [3] -0.14 | alisertib -0.028 | [4] 0.05 | gefitinib 0.01

TUBA4A (UniProt P68366)
inactive: alvocidib 0.003 | Tubastatin A -0.068 | [1] 0.049 | defactinib 0.014 | [2] -0.001 | encorafenib -0.039 | [3] 0.125 | alisertib 0.027 | [4] 0.032 | gefitinib 0.007

UBL4A (UniProt P11441)
inactive: alvocidib 0.016 | Tubastatin A -0.039 | [1] -0.015 | defactinib 0.006 | [2] -0.008 | encorafenib 0.046 | [3] -0.043 | alisertib 0.018 | [4] -0.059 | gefitinib -0.033

TMPO (UniProt P42167)
inactive: alvocidib -0.007 | Tubastatin A 0.018 | [1] -0.034 | defactinib -0.015 | [2] 0.029 | encorafenib 0.035 | [3] -0.163 | alisertib -0.026 | [4] -0.025 | gefitinib 0.027

TTMP isoform 3 (UniProt Q5BVD1)
inactive: alvocidib -0.347 | Tubastatin A 0.24 | [1] -0.105 | defactinib -0.088 | [2] 0.36 | encorafenib -0.06 | [3] 0.06 | alisertib 0.119 | [4] 0.129 | gefitinib 0.02

UBR3 isoform 4 (UniProt Q6ZT12)
inactive: alvocidib 0.012 | Tubastatin A -0.155 | [1] 0.074 | defactinib -0.062 | [2] -0.03 | encorafenib -0.006 | [3] 0.054 | alisertib -0.005 | [4] 0.005 | gefitinib 0.018

TTC27 (UniProt Q6P3X3)
inactive: alvocidib 0.012 | Tubastatin A -0.148 | [1] -0.049 | defactinib 0.023 | [2] -0.007 | encorafenib 0.028 | [3] 0.057 | alisertib 0.027 | [4] 0.012 | gefitinib 0.02
